Assay results published in the supplement of paper PMC7156485.
± gives the standard deviation of the averaged measurements.

How the values were obtained:
Details in all cases: concentration: 10 µM; 24 h
HCC1569 [1] = test: cell number relative to DMSO (% of DMSO); higher = more cells (less growth inhibition / toxicity)
In short: (§1)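 H1.0 nuclear intensity or cell number is expressed as percent of the plate control, with the median of replicates taken. HCC1569 and TDF cells were treated with compounds at 10 µM for 24 h at 37 °C, in triplicate, then fixed and immunostained for H1.0 with DAPI as a nuclear stain. HCC1569 values were smoothed to correct for positional effects.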

TDF [2] = test: as above
In short: as §1

TDF [3] = test: H1.0 immunofluorescence intensity relative to DMSO (% of DMSO); higher = stronger H1.0 induction, active = 120 or more
In short: as §1

HCC1569 [4] = test: H1.0 immunofluorescence intensity relative to DMSO (% of DMSO); higher = stronger H1.0 induction, active = 140 or more
In short: as §1
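For H1.0 immunofluorescence intensity relative to DMSO in this document: TDF is a line of transformed human dermal fibroblasts of mesenchymal origin.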
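For cell number relative to DMSO in this document: TDF denotes transformed human dermal fibroblasts of mesenchymal origin.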

SMILES	cell number (HCC1569 [1])	cell number (TDF [2])	H1.0 immunofluorescence intensity (TDF [3])	H1.0 immunofluorescence intensity (HCC1569 [4])
Cc1ncc(Cl)cc1NCc1ccc(C(=O)N[C@@H](CC2CCCC2)C(=O)NC2CC2)s1	96.6	96.1	99.9 (inactive)	101 (inactive)
Nc1ncnc2c1nc(Br)n2C1OC2COP(=O)([O-])OC2C1O.[Na+] (stereo not given) [8-Bromo-cAMP sodium]	104	110	95.5 (inactive)	90.3 (inactive)
Oc1cc2c(c(Cl)c1O)CCNCC2c1ccccc1 (stereo not given)	99.5	87.8	85.5 (inactive)	105 (inactive)
CCCCCCCCCCCC=CCCCCC(=O)O [6(E)-Octadecenoic acid]	100	101	102 (inactive)	89.5 (inactive)
NC(=O)c1ccccc1 [Benzamide]	98.5	87.1	99.2 (inactive)	107 (inactive)
O.O=P(O)(O)C(O)(Cn1ccnc1)P(=O)(O)O	99.2	94	94.5 (inactive)	102 (inactive)
Cn1c(=O)c2[nH]cnc2n(C)c1=O.Cn1c(=O)c2[nH]cnc2n(C)c1=O.NCCN [Aminophylline ethylenediamine]	103	102	98.7 (inactive)	93.8 (inactive)
NC(CCC(=O)NC(CS)C(=O)NCC(=O)O)C(=O)O (stereo not given) [Glutathione]	101	96.1	91 (inactive)	93 (inactive)
Cl.O=c1cc(N2CCOCC2)oc2c(-c3ccccc3)cccc12 [LY-294,002 hydrochloride]	82	90.9	82.5 (inactive)	131 (inactive)
CCOC(OCC)P(=O)(O)CCCNCc1ccc(Cl)c(Cl)c1	108	95.6	98.3 (inactive)	102 (inactive)
O=C(O)C1CCNCC1 [Isonipecotic acid]	102	104	91.5 (inactive)	91.2 (inactive)
CC(C)NCC(O)COc1ccc(CC(N)=O)cc1 (stereo not drawn) [S(-)-Atenolol]	101	105	92.2 (inactive)	96.4 (inactive)
COc1cc(C2CC(=O)c3c(O)cc(O)cc3O2)ccc1O (stereo not given) [Homoeriodictyol]	97.9	99.7	99 (inactive)	88.7 (inactive)
CC1(C)SC2C(NC(=O)C(N)c3ccc(O)cc3)C(=O)N2C1C(=O)O (stereo not given) [Amoxicillin]	107	103	105 (inactive)	104 (inactive)
Cl.N[C@@H](CCC(=O)O)C(=O)O [L-Glutamic acid hydrochloride]	103	114	90.1 (inactive)	91.5 (inactive)
Cc1ccc(C(=O)Nc2ccc(S(=O)(=O)[O-])c3cc(S(=O)(=O)[O-])cc(S(=O)(=O)[O-])c23)cc1NC(=O)c1cccc(NC(=O)Nc2cccc(C(=O)Nc3cc(C(=O)Nc4ccc(S(=O)(=O)[O-])c5cc(S(=O)(=O)[O-])cc(S(=O)(=O)[O-])c45)ccc3C)c2)c1 [Suramin]	94.4	86.9	96.7 (inactive)	107 (inactive)
CCCCc1oc2ccccc2c1C(=O)c1cc(I)c(OCCN(CC)CC)c(I)c1.Cl [Amiodarone hydrochloride]	98.5	92	98.9 (inactive)	101 (inactive)
Cl.Cl.NCCC(=O)NCCc1cnc[nH]1 [Carcinine dihydrochloride]	97.3	107	94.6 (inactive)	88.5 (inactive)
Cl.N=C(N=C(N)N)N1CCOCC1 [Moroxydine.HCl]	106	120	98.7 (inactive)	88.6 (inactive)
C=C(C)C1CCC2(CO)CCC3(C)C(CCC4C5(C)CCC(O)C(C)(C)C5CCC43C)C12 (stereo not given) [Betulin]	107	99.2	98.9 (inactive)	95.6 (inactive)
CCC1C(=O)N(C)c2cnc(Nc3ccc(C(=O)NC4CCN(C)CC4)cc3OC)nc2N1C1CCCC1 (stereo not given)	27.1	32.4	157 (active)	136 (inactive)
COCc1nc2c([nH]1)c(=O)n(C)c(=O)n2CC(C)C [8-Methoxymethyl-3-isobutyl-1-methylxanthine]	104	110	92.4 (inactive)	93.2 (inactive)
CN1C(=O)CC(C(=O)O)C1c1cccnc1 (stereo not drawn) [Trans-4-Cotininecarboxylic acid]	98.4	100	93.3 (inactive)	85.3 (inactive)
NC(=O)c1ccc(-c2nc(-c3ccc4c(c3)OCCO4)c(-c3ccccn3)[nH]2)cc1 [Casein Kinase I Inhibitor, D4476]	92.2	97	95.4 (inactive)	127 (inactive)
COc1cc(CNC(=O)CCCCCCC(C)C)ccc1O [Dihydrocapsaicin]	96.7	101	91.1 (inactive)	97 (inactive)

SMILES	cell number (HCC1569 [1])	cell number (TDF [2])	H1.0 immunofluorescence intensity (TDF [3])	H1.0 immunofluorescence intensity (HCC1569 [4])
CCOc1cc2ncc(C#N)c(Nc3ccc(F)c(Cl)c3)c2cc1NC(=O)/C=C/CN(C)C	43.6	10	177 (active)	84.6 (inactive)
CC1(C)CNc2cc(NC(=O)c3cccnc3NCc3ccncc3)ccc21 [Motesanib]	90	91.4	107 (inactive)	106 (inactive)
NC(=O)c1cccc(-c2cc(Nc3ccc(OC(F)(F)F)cc3)ncn2)c1 [Bcr-abl Inhibitor]	89.5	92.8	98.5 (inactive)	124 (inactive)
Cc1cc2nc(NCCCO)n(CC(=O)c3cc(C(C)(C)C)c(O)c(C(C)(C)C)c3)c2cc1C	67.9	78.5	97.1 (inactive)	173 (active)
CC1COc2c(N3CCN(C)CC3)c(F)cc3c(=O)c(C(=O)O)cn1c23 (stereo not given) [Ofloxacin]	101.5 ± 0.68	101 ± 5.3	95 (inactive)	96.5 (inactive)
O=c1c(O)c(-c2cc(O)c(O)c(O)c2)oc2cc(O)cc(O)c12 [Myricetin]	102 ± 3.7	101 ± 3.9	88.4 (inactive)	91.7 (inactive)
Br.CN1CCc2cc(O)c(O)cc2C(c2ccccc2)C1 (stereo not given)	105	98.2	89.8 (inactive)	105 (inactive)
CCOC(=O)[C@H](Cc1ccc([N+](=O)[O-])cc1)NC(=O)c1ccccc1 [ethyl (2S)-2-(benzoylamino)-3-(4-nitrophenyl)propanoate]	101	98.3	93.8 (inactive)	95 (inactive)
CCC(=O)N1CCN(C(=O)c2ccccc2)CC1	106	111	94.2 (inactive)	89.3 (inactive)
CN(C)CCOC(c1ccccc1)c1ccccc1.Cl [Diphenhydramine.HCl]	106	103	100 (inactive)	107 (inactive)
CCN(CC)CCCCCCCCOC(=O)c1cc(OC)c(OC)c(OC)c1.Cl [TMB-8 hydrochloride]	105	105	99.8 (inactive)	84.2 (inactive)
Cl.NO [Hydroxylamine hydrochloride]	96.2	95.5	97.8 (inactive)	89.7 (inactive)
CC(C)CC(NC(=O)C(O)C(N)Cc1ccccc1)C(=O)O.Cl (stereo not given) [Bestatin hydrochloride]	101	104	96.3 (inactive)	99.6 (inactive)
N#CC(=Cc1ccc(O)c(O)c1)C(=O)NCc1ccccc1	95.2	96	91.1 (inactive)	121 (inactive)
COc1cc2nc(N3CCN(C(=O)c4ccco4)CC3)nc(N)c2cc1OC.Cl [Prazosin hydrochloride]	91.9	99.8	93.6 (inactive)	106 (inactive)
CCCCCC=CCC=CCC=CCCCCCCC(=O)OC(COCCCCCCCCCCCCCCCC)COP(=O)([O-])OCC[N+](C)(C)C (stereo not given)	101	98.5	96.6 (inactive)	96.9 (inactive)
N[C@H](C(=O)O)c1cccc(O)c1 [(S)-3-Hydroxyphenylglycine]	95.2	99.7	102 (inactive)	100 (inactive)
O=C(O)c1cn(C2CC2)c2cc(N3CCNCC3)c(F)cc2c1=O [Ciprofloxacin]	105	107	91.7 (inactive)	102 (inactive)
CNCCCC12CCC(c3ccccc31)c1ccccc12.Cl [Maprotiline.HCl]	100	90.4	94.5 (inactive)	119 (inactive)
CC(C)C[C@@H](C(=O)O)c1cc(-c2ccc(C(F)(F)F)cc2)cc(-c2ccc(C(F)(F)F)cc2)c1	98.7	92.4	93.7 (inactive)	115 (inactive)
OC[C@H]1NC[C@@H](O)[C@@H]1O [1,4-Dideoxy-1,4-imino-D-arabinitol]	105	97.9	88.6 (inactive)	90.4 (inactive)
CC(C)n1cnc2c(NCc3ccccc3)nc(NCCCO)nc21 [Bohemine]	91.4	87.5	100 (inactive)	106 (inactive)
CCCCNc1cc(C(=O)O)cc(S(N)(=O)=O)c1Oc1ccccc1 [Bumetanide]	102.7 ± 0.95	105 ± 2	96.4 (inactive)	100 (inactive)
O=C(O)c1ccc2ccccc2c1O.OCc1cc(C(O)CNCCCCCCOCCCCc2ccccc2)ccc1O (stereo not given) [Salmeterol xinafoate]	100	100	97.5 (inactive)	121 (inactive)
C[C@H](O)[C@H](O)[C@H]1CNc2[nH]c(N)nc(=O)c2N1.Cl.Cl	103	97.2	92.5 (inactive)	97 (inactive)
